Data taken from PubChem BioAssay (EPA / NIEHS).
Where “and” joins values, the source holds several entries; their conditions need not be identical. Identical values can stand only once. Results filed as inconclusive are left out. Where a structure was tested more than once in an assay, its records may differ in their call. Calls of active or inactive are those of the source. The calls were made as follows: active = hit-call score of the fitted dose curve at least 0.9, where 1 is the maximum; inconclusive = response in the unintended direction; inactive = score below 0.9.

Columns and labels:
[1] = ATG_XTT_Cytotoxicity: Cytotoxicity Assessment in the Attagene TRANS-FACTORIAL HepG2 Assay (AID 2283584);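 as to AC50: cells exposed to compound for 24 h before reading; active means loss of viability signal versus DMSO baseline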
In short: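 Viability endpoint from XTT after 24 h chemical exposure of reporter-transfected human HepG2 liver cells; signal loss fitted relative to DMSO negative control.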

[2] = TOX21_p53_BLA_p2_viability: Viability Assessment in the Tox21 HCT-116 p53 Agonism Beta-lactamase Assay, Phase 2 (AID 2283591);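 also: compound exposure lasted 16 h at 37 °C; actives lower the ATP signal meaning cytotoxicity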
In short: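 HCT-116 p53-bla cells (4000/well) rested 5 h at 37C, then received compounds in DMSO (217-fold dilution) for 16 h at 37C, 5% CO2. After the CCF4 read, CellTiter-Glo was added; ATP luminescence was read after 30 min at room temperature.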

[3] = target: Cellular tumor antigen p53 (Homo sapiens) (UniProt P04637); experiment: TOX21_p53_BLA_p2_ratio: Tox21 HCT-116 p53 Agonism Beta-lactamase Assay, Ratio, Phase 2 (AID 2283592)
Sequence of Cellular tumor antigen p53 (Homo sapiens) (P04637 whole entry, looked up): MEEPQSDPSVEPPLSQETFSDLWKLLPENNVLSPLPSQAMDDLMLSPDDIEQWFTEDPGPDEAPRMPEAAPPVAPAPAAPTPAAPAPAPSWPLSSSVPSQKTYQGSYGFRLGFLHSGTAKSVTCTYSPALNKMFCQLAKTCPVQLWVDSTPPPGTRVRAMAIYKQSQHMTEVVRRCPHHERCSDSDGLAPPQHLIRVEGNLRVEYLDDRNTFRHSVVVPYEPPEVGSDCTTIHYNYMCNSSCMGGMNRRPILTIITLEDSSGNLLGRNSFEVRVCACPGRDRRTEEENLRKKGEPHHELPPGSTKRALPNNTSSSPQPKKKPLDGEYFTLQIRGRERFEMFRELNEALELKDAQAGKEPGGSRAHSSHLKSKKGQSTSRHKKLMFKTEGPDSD
In short: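 Gain-of-signal p53 agonism was scored from the beta-lactamase FRET ratio (460/530 nm, 405 nm excitation) in HCT116 cells treated 16 h at 37C, 5% CO2, with DMSO serving as negative control and baseline.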

[4] = TOX21_p53_BLA_p3_viability: Viability Assessment in the Tox21 HCT-116 p53 Agonism Beta-lactamase Assay, Phase 3 (AID 2283593);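 also: cells exposed to compound for 16 h before reading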
In short: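 HCT-116 cells (4000/well) rested 5 h at 37C, then got DMSO compounds by pin tool (217-fold dilution) for 16 h at 37C, 5% CO2. After the bla read, CellTiter-Glo was added and luminescence read at 30 min, room temperature.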

[5] = target: Cellular tumor antigen p53 (Homo sapiens) (UniProt P04637); experiment: TOX21_p53_BLA_p3_ratio: Tox21 HCT-116 p53 Agonism Beta-lactamase Assay, Ratio, Phase 3 (AID 2283596)
In short: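 HCT116 p53-bla cells (4000/well) given compound in DMSO (217-fold dilution) after 5 h, incubated 16 h at 37C. CCF4-AM substrate 2 h at room temperature; 460/530 nm emission ratio, gain fitted against DMSO.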

[6] = TOX21_p53_BLA_p4_viability: Viability Assessment in the Tox21 HCT-116 p53 Agonism Beta-lactamase Assay, Phase 4 (AID 2283597);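 also: hits lower the luminescence signal meaning cytotoxicity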
In short: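 Following a 16 h exposure at 37C, the treated HCT116 wells were first read for the FRET ratio. They were then lysed with CellTiter-Glo, and ATP luminescence was recorded after 30 min at room temperature.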

[7] = target: Cellular tumor antigen p53 (Homo sapiens) (UniProt P04637); experiment: TOX21_p53_BLA_p5_ratio: Tox21 HCT-116 p53 Agonism Beta-lactamase Assay, Ratio, Phase 5 (AID 2283599)
In short: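 HCT-116 cells carrying a p53-inducible beta-lactamase reporter were seeded at 4000 cells/well and dosed after 5 h with compound in DMSO (217-fold dilution). After 16 h at 37C, CCF4-AM substrate was added for 2 h, and the 460/530 nm emission ratio was scored as gain-of-signal versus DMSO.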

[8] = TOX21_p53_BLA_p5_viability: Viability Assessment in the Tox21 HCT-116 p53 Agonism Beta-lactamase Assay, Phase 5 (AID 2283600)
In short: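 After the 460/530 nm beta-lactamase measurement, the wells received an ATP-detection luciferase reagent; signal was read 30 min later at RT. Compound treatment lasted 16 h on cells pre-incubated 5 h post-seeding.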

[9] = target: Cellular tumor antigen p53 (Homo sapiens) (UniProt P04637); experiment: TOX21_p53_BLA_p4_ratio: Tox21 HCT-116 p53 Agonism Beta-lactamase Assay, Ratio, Phase 4 (AID 2283601)
In short: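 HCT116 cells carrying an inducible beta-lactamase reporter were plated at 4000 cells/well, rested 5 h, then exposed to compounds in DMSO (217-fold dilution) for 16 h at 37C. CCF4-AM substrate was loaded 2 h at room temperature; 460/530 nm emission ratio scored gain-of-signal versus DMSO.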

Measured: AC50

COP(=S)(OC)Oc1cc(Cl)c(I)cc1Cl
active: [1] 157 µM | [3] 73.9 µM | [5] 75.1 µM | [9] 87.3 µM
inactive: all other assays above

CC(C)(COCC1CO1)COCC1CO1 (stereo not given)
inactive: [1]

O=c1oc2ccccc2c(O)c1C(CC(O)c1ccc(-c2ccc(Br)cc2)cc1)c1ccccc1 (stereo not given)
inactive: [1] | [2] | [6] | [8] | [9]
active: [2] 6.09 µM | [5] 43.4 µM and 22.3 µM | [6] 10.4 µM | [7] 27.2 µM and 14.3 µM | [8] 19.3 µM | [9] 20.4 µM

CCOC(=O)c1ccccc1S(=O)(=O)NC(=O)Nc1nc(Cl)cc(OC)n1
inactive: [1]

CCOP(=S)(OCC)SCS(=O)(=O)C(C)(C)C
inactive: [1]

C[CH2][Hg][S]c1ccccc1C(=O)O
active: [2] 32 µM and 18.4 µM | [3] 2.74 µM | [4] 46.1 µM and 6.74 µM | [5] 221 nM and 970 nM | [6] 41.7 µM and 5.78 µM | [7] 350 nM and 3 µM | [9] 46.1 µM and 34.6 µM
inactive: [1] | [3]

COc1nn(C(=O)NS(=O)(=O)c2ccccc2OC(F)(F)F)c(=O)n1C
inactive: [1]

CCC[CH2][Sn]([CH2]CCC)([CH2]CCC)[CH2]CCC
inactive: [3]
active: [1] 33.9 µM | [2] 30.1 µM | [4] 20.2 µM | [5] 29.6 µM | [6] 42.2 µM | [7] 44.3 µM | [8] 41 µM | [9] 68.7 µM

[F][Sn]([c]1ccccc1)([c]1ccccc1)[c]1ccccc1
active: [1] 1.35 µM | [2] 1.6 µM | [3] 10.1 µM | [4] 13.3 µM | [5] 13.5 µM | [6] 3.96 µM | [7] 18.3 µM | [8] 13.2 µM | [9] 12 µM

CCOP(=O)(OCC)SCCSCC
inactive: [1]

BrCC(Br)c1ccccc1 (stereo not given)
inactive: [1]

CCOP(=S)(OCC)SCSc1cc(Cl)ccc1Cl
inactive: [1] | [2]

OC(Cc1ccccc1Cl)(Cn1cncn1)C1(Cl)CC1 (stereo not given)
inactive: [1]

C1CN2CCN1CC2
inactive: [1]

ClCc1ccccc1CCl
inactive: [1]

[Cl][Sn]([c]1ccccc1)([c]1ccccc1)[c]1ccccc1
active: [1] 1.73 µM and 986 nM

Oc1c(Br)cc(Br)cc1Br
inactive: [1]

CC(c1ccccc1)(c1ccc(O)cc1)c1ccc(O)cc1
active: [1] 40.4 µM

OC(Cc1ccccc1Cl)(Cn1[nH]cnc1=S)C1(Cl)CC1 (stereo not given)
inactive: [1]

Oc1cccc(-c2ccccc2)c1
inactive: [1]

C[N+](C)(C)Cc1ccccc1
inactive: [1]

C1CCC(C2CCCCC2)CC1
inactive: [1]

CCOP(=O)(OCC)OC(=CCl)c1ccc(Cl)cc1Cl
inactive: all assays above

O=c1nc(O)n(Cl)c(=O)n1Cl
inactive: [1]

O=C(Nc1ccc(Br)cc1)c1cc(Br)cc(Br)c1O
inactive: [1] | [2] | [8] | [9]
active: [2] 0.391 µM | [4] 1.12 µM and 641 nM and 1.79 µM | [5] 255 nM and 198 nM and 1.8 µM | [6] 1.33 µM and 417 nM and 2.76 µM | [7] 1.11 µM and 782 nM and 7.78 µM | [8] 9.14 µM | [9] 1.11 µM and 589 nM

O=C(NC(=O)c1c(F)cccc1F)Nc1cc(Cl)c(OC(F)(F)C(F)C(F)(F)F)cc1Cl (stereo not given)
not listed: [4] | [8]
inactive: all other assays above

CC1(C)[C@H](/C=C2\CCSC2=O)[C@@H]1C(=O)OCc1coc(Cc2ccccc2)c1
active: [9] 69.3 µM
inactive: all other assays above

N#CS
not listed: [4]
inactive: all other assays above

CCCCCCCCCCCCN(C)C
not listed: [7] | [9]
inactive: all other assays above

Cc1cc(-c2cc(C)c(N)c(C)c2)cc(C)c1N
not listed: [8]
inactive: all other assays above

CCOc1cc(C=O)ccc1O
not listed: [4]
inactive: all other assays above

C=CCN=C=S
inactive: all assays above

CCOP(=S)(OCC)OP(=S)(OCC)OCC
not listed: [8]
inactive: all other assays above

O=[N+]([O-])c1cccc2ccccc12
not listed: [8]
inactive: all other assays above

CN(N=O)C(N)=O
not listed: [6] | [8]
inactive: all other assays above
